# Calls of active or inactive are those of the source.
# Assays:
# [1] = system: Plasmodium falciparum Sir2 (PF13_0152, Sir2A); test: pfSir2 binders on small-molecule microarrays, primary screen, biochemical, small-molecule microarray, 635 nm fluorescence (AID 1098); settings: small-molecule microarray binding, fluorescence 635 nm; higher = more signal;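 also: score merges spot fluorescence intensity with its signal-to-noise ratio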
# [2] = small-molecule microarray binders of probe aDKK1, primary screen, biochemical, biotinylated probe, 635/667 nm fluorescence (AID 1099); settings: higher = more signal;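 also: score merges 667nm spot fluorescence with signal to noise across triplicate slides; reference of the scale not given here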
# [3] = small-molecule microarray binders of probe aCHRDL2, primary screen, biochemical, biotinylated probe, 635/667 nm fluorescence (AID 1100); settings: higher = more signal
# [4] = splicing luciferase reporter signal modulators, primary screen, spliceosome inhibition project, cell-based, HEK293, splice +/- reporter (AID 1101); settings: luminescence, 24 h, higher = more signal, called active from +8 up or from −8 down;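 also: HEK293 cells carrying a splicing-competent luciferase reporter gene; test concentration not given here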
# [5] = biological target: Fibroblast growth factor 10 (Homo sapiens) (UniProt O15520); test: FGF10 binders on small-molecule microarrays, primary screen, biochemical, small-molecule microarray, 635 nm fluorescence (AID 1102); settings: FGF10 binding, fluorescence 635 nm, higher = more signal
# [6] = system: glycogen synthase kinase-3 (GSK3A per assay name; protocol says GSK3B); test: GSK3 binders on small-molecule microarrays, primary screen, biochemical, small-molecule microarray, 635 nm fluorescence, GSK3A (AID 1103); settings: small-molecule microarray binding, fluorescence 635 nm; higher = more signal; also: the record names both GSK3A and GSK3B
# [7] = biological target: Epidermal growth factor receptor (Homo sapiens) (UniProt P00533); test: EGFR binders on small-molecule microarrays, primary screen, biochemical, small-molecule microarray, 635 nm fluorescence (AID 1104); settings: EGFR binding, higher = more signal;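 also: score merges 667 nm emission intensity with spot signal to noise over triplicate slides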
# [8] = biological target: Follistatin-related protein 3 (Homo sapiens) (UniProt O95633); test: FSTL3 binders on small-molecule microarrays, primary screen, biochemical, small-molecule microarray, 635 nm fluorescence (AID 1105); settings: FSTL3 binding, higher = more signal;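 also: score merges emission near 667 nm and signal to noise per printed spot across three slides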
# [9] = biological target: Dickkopf-related protein 1 (Homo sapiens) (UniProt O94907); test: DKK1 binders on small-molecule microarrays, primary screen, biochemical, small-molecule microarray, 635 nm fluorescence scan (AID 1106); settings: DKK1 binding, higher = more signal;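 also: score merges emission near 667 nm with signal to noise over three replicate slides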
# [10] = system: Inhibin beta A chain (activin A); test: INHBA (activin A) binders on microarrays, primary screen, biochemical, small-molecule microarray, 635 nm fluorescence scan (AID 1107); settings: small-molecule microarray binding, higher = more signal;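 also: mouse activin A protein probed at 4.33 µg/mL on printed slides; score merges bound-protein fluorescence near 667 nm with spot signal-to-noise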
# Sequence of Follistatin-related protein 3 (Homo sapiens) (O95633 whole entry, looked up): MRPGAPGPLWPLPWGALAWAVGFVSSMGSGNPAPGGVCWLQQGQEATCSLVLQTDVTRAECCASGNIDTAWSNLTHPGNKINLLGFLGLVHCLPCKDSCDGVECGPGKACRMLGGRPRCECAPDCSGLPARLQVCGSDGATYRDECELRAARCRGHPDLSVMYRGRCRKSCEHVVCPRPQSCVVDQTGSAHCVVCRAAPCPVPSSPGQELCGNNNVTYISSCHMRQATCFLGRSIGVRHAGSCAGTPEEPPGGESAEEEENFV
# Sequence of Dickkopf-related protein 1 (Homo sapiens) (O94907 whole entry, looked up): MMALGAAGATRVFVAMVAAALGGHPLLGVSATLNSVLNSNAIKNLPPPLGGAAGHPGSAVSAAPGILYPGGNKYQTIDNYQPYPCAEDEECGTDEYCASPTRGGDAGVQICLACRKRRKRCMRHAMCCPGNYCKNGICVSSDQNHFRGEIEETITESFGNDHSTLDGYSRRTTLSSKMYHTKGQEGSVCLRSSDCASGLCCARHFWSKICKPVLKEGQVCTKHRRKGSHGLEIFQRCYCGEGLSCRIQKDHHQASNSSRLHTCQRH
# Sequence of Fibroblast growth factor 10 (Homo sapiens) (O15520 whole entry, looked up): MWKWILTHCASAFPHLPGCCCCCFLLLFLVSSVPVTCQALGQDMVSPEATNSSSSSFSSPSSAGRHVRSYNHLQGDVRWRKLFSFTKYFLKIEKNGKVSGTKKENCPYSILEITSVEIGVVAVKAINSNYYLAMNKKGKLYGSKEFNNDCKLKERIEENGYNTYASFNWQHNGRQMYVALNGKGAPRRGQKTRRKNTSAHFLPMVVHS
# Sequence of Epidermal growth factor receptor (Homo sapiens) (P00533 whole entry, looked up): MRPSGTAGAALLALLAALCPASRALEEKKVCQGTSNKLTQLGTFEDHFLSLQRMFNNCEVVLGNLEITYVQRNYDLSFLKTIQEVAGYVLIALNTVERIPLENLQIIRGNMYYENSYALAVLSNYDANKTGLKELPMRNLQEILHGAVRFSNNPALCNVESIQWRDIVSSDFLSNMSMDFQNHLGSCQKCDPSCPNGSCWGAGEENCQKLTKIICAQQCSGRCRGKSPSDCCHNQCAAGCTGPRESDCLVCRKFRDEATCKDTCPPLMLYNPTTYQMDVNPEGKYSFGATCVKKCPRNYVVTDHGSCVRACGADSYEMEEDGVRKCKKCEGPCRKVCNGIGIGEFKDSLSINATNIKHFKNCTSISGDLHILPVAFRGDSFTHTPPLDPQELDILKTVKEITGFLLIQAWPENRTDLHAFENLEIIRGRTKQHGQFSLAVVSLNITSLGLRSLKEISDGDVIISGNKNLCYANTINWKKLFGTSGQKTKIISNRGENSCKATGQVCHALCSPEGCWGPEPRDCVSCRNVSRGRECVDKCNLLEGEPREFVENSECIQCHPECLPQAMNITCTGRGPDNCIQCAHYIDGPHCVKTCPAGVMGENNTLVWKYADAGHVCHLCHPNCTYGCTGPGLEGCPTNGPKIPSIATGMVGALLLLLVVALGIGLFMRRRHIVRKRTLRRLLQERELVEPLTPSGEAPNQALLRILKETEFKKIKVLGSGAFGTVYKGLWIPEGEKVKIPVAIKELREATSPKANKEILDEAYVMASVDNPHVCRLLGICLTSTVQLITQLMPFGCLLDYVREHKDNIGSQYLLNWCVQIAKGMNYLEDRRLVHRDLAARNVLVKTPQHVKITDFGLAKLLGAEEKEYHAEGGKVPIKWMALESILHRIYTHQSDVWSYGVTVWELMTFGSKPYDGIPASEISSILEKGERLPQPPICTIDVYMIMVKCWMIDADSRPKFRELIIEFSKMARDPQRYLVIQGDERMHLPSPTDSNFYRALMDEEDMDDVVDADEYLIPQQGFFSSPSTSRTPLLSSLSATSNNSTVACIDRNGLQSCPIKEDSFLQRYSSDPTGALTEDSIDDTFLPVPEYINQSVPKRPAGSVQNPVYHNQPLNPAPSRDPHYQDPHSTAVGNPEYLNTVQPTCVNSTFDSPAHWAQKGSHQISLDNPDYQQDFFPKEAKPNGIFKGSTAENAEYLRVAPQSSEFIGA
Structure (SMILES),composite z-score [1],composite z-score [2],composite z-score [3],z-score [4],composite z-score [5],composite z-score [6],composite z-score [7],composite z-score [8],composite z-score [9],composite z-score [10]
COc1cc([C@@H]2N[C@H](C(=O)O)Cc3c2[nH]c2ccccc32)cc(OC)c1OC,0.175,-0.0572,-0.272,-0.526 (inactive),0.644,0.167,0.3,0.508,0.977,-1.7
CCC(=O)[C@]12O[C@@]3([C@@H]4C(=O)OCC[C@@H]41)N(Cc1ccccc1)C(C)=C(C(=O)OC)[C@@H](c1ccccc1)N3C2=O,0.401,-0.393,-0.314,-1.15 (inactive),0.0848,-0.588,-0.0835,-0.782,-0.0297,1.47
Cc1ccc(N2C(=O)c3ccccc3[C@](C)(C(=O)O)[C@@H]2c2ccc(CO)cc2)nc1,-0.445,-0.322,0.365,0.763 (inactive),-0.883,-1.45,-2.18,-1.21,-0.967,-0.292
CC(=O)NCCCC[C@@H]1NC(=O)[C@@H]2C[C@H](C(=O)NCCCCCNC(=O)CS)[C@H](c3ccc(O)cc3)N2C1=O,1.45,-0.384,0.292,-1.88 (inactive),-0.282,-0.631,-0.817,-0.781,0.527,0.247
COCCOC(=O)N1C(=O)[C@@]2(c3cc(C#CCNC(N)=O)ccc31)[C@H](c1ccc(OCCO)cc1)N1[C@H](c3ccccc3)[C@H](c3ccccc3)OC(=O)[C@H]1[C@@H]2C(=O)N1CCCCCCC1,0.795,1.48,1.11,-0.908 (inactive),0.198,-0.246,0.0212,0.895,0.199,1.69
CC(C)N1CC=CC23O[C@@H]4/C=C\CCCOC(=O)C4[C@H]2C(=O)N(CCO)[C@@H]3C1=O (stereo not given in full),1.01,0.155,0.677,-1.84 (inactive),-0.363,-0.456,-1.02,-0.516,-1.08,1.45
CC(C)(C)OC(=O)CC[C@@]1(C(=O)NCc2ccccc2)N=C(c2ccc(OCCCO)cc2)O[C@@H]1c1ccccc1,1.64,1.29,1.31,-0.791 (inactive),0.556,1.26,-0.152,0.545,0.144,0.119
CC[C@H]1C2=C3C(CC[C@H]4C(OC)OC[C@](C)([C@@H]34)N(C(=O)OC(C)(C)C)C2)C(CO)C1CO (stereo not given in full),0.593,1.54,1.6,-0.715 (inactive),0.754,1.16,0.194,1.07,-0.212,0.828
C=CC[C@]1(C(=O)O)N=C(c2ccc(OCCCO)cc2)O[C@H]1c1ccccc1N=[N+]=[N-],1.75,0.623,1.05,-0.627 (inactive),-0.103,-0.335,-0.18,-0.214,-0.651,1.43
O=C1C2C=CC(C(O)C#Cc3ccccc3)N(Nc3ccccc3)C2C(=O)N1c1ccccc1 (stereo not given),1.66,-0.0212,0.498,0.287 (inactive),-0.102,-0.208,-0.512,-0.445,-0.572,0.687
O=C1C2C=CC(C(O)Cc3ccccc3)N(Nc3ccc([N+](=O)[O-])cc3)C2C(=O)N1c1ccccc1 (stereo not given),1.04,1.07,0.498,0.843 (inactive),0.653,0.539,0.277,0.576,-0.0044,0.582
COC(=O)C1=CC(c2ccc(CO)cc2)=CC(C2CC2)N(Cc2sc3ccccc3c2Cl)C=C1C(=O)OC (stereo not given),1.55,1.02,0.978,-1.16 (inactive),0.855,1.3,0.242,1.19,0.304,0.715
COc1ccc(CCNC(=O)[C@@]2(c3ccc([N+](=O)[O-])cc3)CC(=O)N(C(C)C)[C@@H]2c2ccc(CO)cc2)cc1,1.25,0.716,1.24,-0.58 (inactive),-0.787,-0.767,-1.57,-1.67,-1.43,-0.445
C[C@H]1COC(=O)[C@@H]2CCCN2C(=O)[C@@H](C)COC(=O)[C@@H]2CCCN2C1=O,-0.0175,-0.37,-0.675,-0.0582 (inactive),0.419,-0.295,0.514,-0.0914,0.563,-0.0885
CC(c1ccccc1)C(O)C1C=CC2C(=O)N(C)C(=O)C2N1N(c1ccccc1)c1ccccc1 (stereo not given),0.0872,1.01,1.2,1.05 (inactive),0.234,0.187,-0.451,0.0656,-0.623,1.41
CN1C2C=C(c3ccc(CO)cc3)C(C3C(=O)N(C(N)=O)C(=O)C32)C1c1cccs1 (stereo not given),1.41,-0.0009,0.549,-0.795 (inactive),0.25,-0.148,0.136,-0.623,-0.72,1.02
COC(=O)C(CC#Cc1ccc2c(c1)[C@]1(C(=O)N2)[C@H](C(=O)N2CCCCCCC2)[C@H]2C(=O)O[C@H](c3ccccc3)[C@H](c3ccccc3)N2[C@@H]1c1ccc(O)cc1)C(=O)OC,0.465,-0.2,0.269,-0.751 (inactive),-1.05,-1.63,-0.887,-0.635,-0.785,0.16

Structure (SMILES),composite z-score [1],composite z-score [2],composite z-score [3],z-score [4],composite z-score [5],composite z-score [6],composite z-score [7],composite z-score [8],composite z-score [9],composite z-score [10]
CO[C@H]1COC(=O)[C@@H](C)COC(=O)[C@H](Cc2ccccc2)NC(=O)CC=C[C@H]1C,0.7,-0.416,-1.09,-0.776 (inactive),0.457,0.0364,1.04,1.06,1.5,1.15
COc1ccc([Si](C)(C)[C@H]2[C@H](CC(=O)N(CCO)Cc3ccccc3)O[C@@]3(C(=O)N(C)c4ccccc43)[C@@H]2C)cc1,0.624,-0.29,-0.519,-1.44 (inactive),1.19,0.25,0.631,0.996,1.05,0.92
COc1cccc([C@H]2N[C@H](C(=O)O)CC[C@@H]2C)c1,-0.406,-0.251,-0.136,-1.94 (inactive),-0.401,0.0602,0.194,0.0151,0.0655,0.282
CCCNC(=O)[C@@H]1c2ccccc2C(=O)N(Cc2cc(F)cc(C(F)(F)F)c2)[C@H]1c1ccc(CO)cc1,1.54,0.792,0.853,-1.26 (inactive),0.926,1.29,0.497,1.35,0.677,1.05
CC(C)[Si]1(C(C)C)OCc2cc(C3CC3)nc(-c3ccccc3)c21,0.0305,-0.294,0.525,-2.27 (inactive),-0.395,-1.24,-0.385,-0.708,-0.342,1.21
CCCC[C@H]1OB(O)C[C@H]2C1=C(COC)C[C@H]1C(=O)N(Cc3ccccc3)C(=O)[C@H]12,-0.0105,0.0752,-0.0346,-1.27 (inactive),0.78,0.261,0.013,1.1,0.0988,0.223
CC(C)C[C@@H]1NC(=O)[C@H](CC(C)C)NC(=O)[C@@]23C(=O)N[C@@H](Cc4ccccc4)C2[C@H](C)[C@@]2(C)O[C@H]2C3/C=C/CC/C=C/CNC1=O (stereo not given in full),1.05,-0.233,-0.406,-0.218 (inactive),0.707,0.516,0.543,0.998,1.19,1.38
CC(C)[Si](OCCCNS(=O)(=O)c1ccc(Br)cc1)(C(C)C)C(C)C,0.373,0.526,0.0951,-0.619 (inactive),0.831,1.18,0.742,0.753,0.673,-0.415
CC(C)NC(=O)[C@@]1(Cc2ccccc2I)c2ccccc2C(=O)N(C2CCCCC2)[C@H]1c1ccc(CO)cc1,1.02,0.65,0.793,0.129 (inactive),1.1,1.2,0.118,1.35,0.4,0.386
CC(C)[C@H]1NC(=O)[C@@]23C(=O)N[C@@H](Cc4ccccc4)C2[C@H](C)[C@@]2(C)O[C@H]2C3/C=C/C/C=C\CNC(=O)[C@H](C)NC1=O (stereo not given in full),-0.949,-0.386,-0.256,0.616 (inactive),0.392,-1.37,-1.31,-0.825,-0.443,1.32
Cc1ccc(S[C@]2(C(=O)NCCCN(C)C)CC(=O)N(C3CCCCC3)[C@@H]2c2ccc(CO)cc2I)cc1,-0.939,0.956,1.14,-1.31 (inactive),-0.582,0.219,-1,-0.593,-0.256,1.14
O=C1C2C=CC(C(O)c3ccccc3)N(n3cnnc3)C2C(=O)N1Cc1ccccc1 (stereo not given),0.0854,0.446,0.908,-0.524 (inactive),0.0573,-0.279,0.392,-0.117,-0.433,1.46
O=C(NCc1ccccc1)c1ccc(Br)cc1[N+](=O)[O-],0.333,-0.261,-0.47,0.628 (inactive),0.39,0.215,0.425,0.494,0.346,0.31
C[N+](C)(C)CCCCNC(=O)[C@H]1C[C@H]2C(=O)NCC(=O)N2[C@H]1c1cccc(OCCO)c1,1.59,0.0166,-0.335,0.589 (inactive),1.45,1.29,1.09,1.49,1.84,0.747
C[C@H]1NC(=O)[C@@H](C)NC(=O)[C@@]23C(=O)N[C@@H](Cc4ccccc4)C2[C@H](C)[C@@]2(C)O[C@H]2C3/C=C/C/C=C\CNC1=O (stereo not given in full),1.66,-0.581,-0.781,-0.697 (inactive),0.14,0.0002,0.0021,0.171,0.422,1.28
Cc1ccc(S[C@]2(C(=O)NC(C)C)CC(=O)N(C3Cc4ccccc4C3)[C@@H]2c2ccc(CO)cc2)cc1,1.24,-0.786,0.556,-1.15 (inactive),-0.258,-0.106,-0.544,-0.0429,-1.2,-0.215
CCOC(=O)C[C@H]1[C@H](OC(=O)c2cc3ccccc3oc2=O)[C@@H](NC(=O)c2ccc3ccccc3c2)c2cc(OCCCO)ccc2N1C(=O)c1ccc2ccccc2n1,0.209,0.0447,-0.19,-0.017 (inactive),0.876,0.4,0.573,1.09,0.858,0.392

# Reference: PubChem BioAssay
